The results in this text go back to PubChem BioAssay (EPA / NIEHS).

“And” between values parts separate entries of the source, which are not always exact repeats. Equal values may be shown once. Where a structure was tested more than once in an assay, its records may differ in their call. The source made the active and inactive calls. How the source made its calls: active means hit-call score of the fitted dose curve at least 0.9, where 1 is the maximum; inactive means score below 0.9.

What all share (conditions): mRNA level, 48 h; actives raise or lower the signal
Read-out in test [1]: Bcl-2 (BAD) gene, BAD (gene 572)
Briefly: LTEA_HepaRG_BAD: Life Technologies and Expression Analysis (LTEA) Assay for Bcl-2 (BAD) gene using HepaRG (AID 2283469). In short, it runs like this: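 HepaRG, 48 h exposure, 8-pt half-log curve from 100 uM in 0.5% DMSO, duplicates. Readout: TaqMan qRT-PCR for BAD mRNA, housekeeping-normalised (ACTB/GAPDH/POLR2A); gain or loss fitted against DMSO baseline.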

Read-out in test [2]: Bcl-2 (BAX) gene, BAX (gene 581)
The test can be described thus: LTEA_HepaRG_BAX: Life Technologies and Expression Analysis (LTEA) Assay for Bcl-2 (BAX) gene using HepaRG (AID 2283470). In short, it runs like this:
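Cells were thawed, plated for 48 h, moved to serum-free induction medium and dosed for 48 h (highest concentration 100 uM, half-log steps, 0.5% DMSO). Total RNA was then analysed for BAX expression by qRT-PCR.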

Read-out in test [3]: adenosine kinase (ADK) gene, ADK (gene 132)
Briefly: LTEA_HepaRG_ADK: Life Technologies and Expression Analysis (LTEA) Assay for adenosine kinase (ADK) gene using HepaRG (AID 2283471). The procedure, abridged: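 HepaRG (human liver), 48 h chemical exposure, 8-pt half-log series, top 100 uM, 0.5% DMSO vehicle. Readout: ADK mRNA by qRT-PCR vs housekeeping genes; bidirectional curve fit relative to DMSO baseline.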

Read-out in test [4]: Alpha-fetoprotein (AFP) gene, AFP (gene 174)
Briefly: LTEA_HepaRG_AFP: Life Technologies and Expression Analysis (LTEA) Assay for Alpha-fetoprotein (AFP) gene using HepaRG (AID 2283472). The procedure, abridged:
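Chemicals were tested on differentiated HepaRG cells for 48 hours at eight concentrations up to 100 uM, with 0.5% DMSO as vehicle. AFP expression was then quantified by qRT-PCR and analyzed for gain or loss relative to DMSO.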

Read-out in the next test: BCL2L11 (gene 10018)
The test can be described thus: LTEA_HepaRG_BCL2L11: Life Technologies and Expression Analysis (LTEA) Assay for Bcl-2 (BCL2L11) gene using HepaRG (AID 2283473). The procedure, abridged: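 Differentiated human HepaRG cells were exposed 48 h in serum-free induction medium to eight half-log concentrations up to 100 uM in 0.5% DMSO, in duplicate. BCL2L11 mRNA was quantified by TaqMan qRT-PCR, normalized to ACTB, GAPDH and POLR2A; induction or repression fitted versus DMSO.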

Read-out in test [5]: Apolipoprotein A-V (APOA5) gene, APOA5 (gene 116519)
The test can be described thus: LTEA_HepaRG_APOA5: Life Technologies and Expression Analysis (LTEA) Assay for Apolipoprotein A-V (APOA5) gene using HepaRG (AID 2283474). In short, it runs like this:
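Differentiated HepaRG cells in serum-free induction medium, exposed 48 h in duplicate to eight half-log concentrations topping at 100 uM (0.5% DMSO). APOA5 mRNA by Fluidigm TaqMan qRT-PCR, normalized to ACTB, GAPDH and POLR2A; bidirectional fit versus DMSO.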

Read-out in test [6]: Apoptosis regulator Bcl-2 (Homo sapiens) (UniProt P10415)
Briefly: LTEA_HepaRG_BCL2: Life Technologies and Expression Analysis (LTEA) Assay for Bcl-2 gene using HepaRG (AID 2283475). In short, it runs like this:
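Plated human HepaRG cells are exposed to test chemicals for 48 h across eight concentrations from 100 uM downward in half-log steps (0.5% DMSO). BCL2 expression is then measured by qRT-PCR with housekeeping normalisation and fitted bidirectionally against vehicle.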

Read-out in another test: Caspase-3 (Homo sapiens) (UniProt P42574)
Briefly: LTEA_HepaRG_CASP3: Life Technologies and Expression Analysis (LTEA) Assay for cysteine-aspartic acid protease (CASP3) using HepaRG (AID 2283477). In short, it runs like this: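 Differentiated HepaRG cells, plated 48 h, were treated in duplicate in serum-free induction medium for 48 h with eight half-log concentrations up to 100 uM in 0.5% DMSO. CASP3 mRNA measured by qRT-PCR, normalized to ACTB, GAPDH, POLR2A.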

Read-out in test [7]: Cytochrome P450 (CYP24A1), CYP24A1 (gene 1591)
The test can be described thus: LTEA_HepaRG_CYP24A1: Life Technologies and Expression Analysis (LTEA) Assay for Cytochrome P450 (CYP24A1) using HepaRG (AID 2283478). The procedure, abridged:
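HepaRG cells plated 48 h, then exposed in duplicate in serum-free induction medium for 48 h to 8-point half-log series from 100 uM in 0.5% DMSO. CYP24A1 mRNA by Fluidigm qRT-PCR, normalized to ACTB, GAPDH, POLR2A; bidirectional fit versus DMSO.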

Read-out in test [8]: Cytochrome P450 (CYP1A2), CYP1A2 (gene 1544)
The test can be described thus: LTEA_HepaRG_CYP1A2: Life Technologies and Expression Analysis (LTEA) Assay for Cytochrome P450 (CYP1A2) using HepaRG (AID 2283479). In short, it runs like this:
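Differentiated human HepaRG cells in serum-free induction medium exposed 48 hours in duplicate to 8 half-log concentrations from 100 uM, 0.5% DMSO. CYP1A2 mRNA quantified by qRT-PCR, normalized to ACTB, GAPDH and POLR2A; bidirectional fitting versus DMSO.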

Read-out in test [9]: cysteine-aspartic acid protease (CASP8), CASP8 (gene 841)
The test can be described thus: LTEA_HepaRG_CASP8: Life Technologies and Expression Analysis (LTEA) Assay for cysteine-aspartic acid protease (CASP8) using HepaRG (AID 2283480). In short, it runs like this:
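qRT-PCR readout of CASP8 mRNA, normalized to three housekeeping genes, after 48 h chemical exposure of HepaRG cells; 8-point half-log series, top 100 uM, 0.5% DMSO vehicle. Bidirectional curve fitting against DMSO baseline.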

Read-out in test [10]: Cytochrome P450 (CYP2B6), CYP2B6 (gene 1555)
Briefly: LTEA_HepaRG_CYP2B6: Life Technologies and Expression Analysis (LTEA) Assay for Cytochrome P450 (CYP2B6) using HepaRG (AID 2283481). The procedure, abridged:
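Differentiated human HepaRG cells in serum-free induction medium, dosed in duplicate for 48 h over 8 half-log concentrations topping at 100 uM (0.5% DMSO). CYP2B6 mRNA measured by TaqMan qRT-PCR, normalized to ACTB, GAPDH, POLR2A; bidirectional fit versus DMSO.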

Read-out in test [11]: Cytochrome P450 2C19 (Homo sapiens) (UniProt P33261)
The test can be described thus: LTEA_HepaRG_CYP2C19: Life Technologies and Expression Analysis (LTEA) Assay for CYP2C19 using HepaRG (AID 2283482). The procedure, abridged: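 Differentiated HepaRG cells in serum-free induction medium exposed 48 h in duplicate, 8 concentrations from 100 uM by half-log steps in 0.5% DMSO. CYP2C19 mRNA measured by TaqMan qRT-PCR, normalized to ACTB, GAPDH, POLR2A. Bidirectional fit versus DMSO.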

Read-out in the next test: CYP2C8 (gene 1558)
Briefly: LTEA_HepaRG_CYP2C8: Life Technologies and Expression Analysis (LTEA) Assay for CYP2C8 using HepaRG (AID 2283483). In short, it runs like this: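 HepaRG (human liver line), 48 h chemical exposure, 8-pt half-log series from 100 uM, 0.5% DMSO vehicle. Readout: CYP2C8 transcript by qRT-PCR, housekeeping-normalized. Bidirectional fit vs DMSO baseline.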

Read-out in a further test: CYP2C9 (gene 1559)
Briefly: LTEA_HepaRG_CYP2C9: Life Technologies and Expression Analysis (LTEA) Assay for CYP2C9 using HepaRG (AID 2283484). The procedure, abridged:
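HepaRG, 48 h dosing, 8-pt half-log series, top 100 uM, 0.5% DMSO vehicle. Read-out: CYP2C9 transcript by TaqMan qRT-PCR, housekeeping-normalized (ACTB/GAPDH/POLR2A). Gain or loss fitted vs DMSO baseline.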

Read-out in a further test: CYP2E1 (gene 1571)
The test can be described thus: LTEA_HepaRG_CYP2E1: Life Technologies and Expression Analysis (LTEA) Assay for CYP2E1 using HepaRG (AID 2283485). In short, it runs like this:
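Readout is qRT-PCR of CYP2E1 mRNA, normalized to three housekeeping genes and fitted bidirectionally against 0.5% DMSO. HepaRG cells were dosed 48 h at eight concentrations, highest 100 uM with half-log dilutions.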

Read-out in test [12]: DNA damage-inducible transcript 3 (DDIT3), DDIT3 (gene 1649)
Briefly: LTEA_HepaRG_DDIT3: Life Technologies and Expression Analysis (LTEA) Assay for DNA damage-inducible transcript 3 (DDIT3) using HepaRG (AID 2283488). In short, it runs like this: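 Cells are human HepaRG liver cells treated for 48 h with eight half-log concentrations up to 100 uM in 0.5% DMSO. Transcript levels come from qRT-PCR normalized to three housekeeping genes, with activity fitted in both directions relative to vehicle.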

Read-out in test [13]: Bcl-2 (BID) gene, BID (gene 637)
The test can be described thus: LTEA_HepaRG_BID: Life Technologies and Expression Analysis (LTEA) Assay for Bcl-2 (BID) gene using HepaRG (AID 2283476). In short, it runs like this:
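Cells are plated, cultured 48 h, switched to serum-free induction medium, then dosed 48 h (100 uM top, half-log steps, 0.5% DMSO). RNA is isolated and BID expression read by qRT-PCR.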

Read-out in test [14]: Cytochrome P450 3A4 (Homo sapiens) (UniProt P08684)
The test can be described thus: LTEA_HepaRG_CYP3A4: Life Technologies and Expression Analysis (LTEA) Assay for CYP3A4 using HepaRG (AID 2283487). The procedure, abridged: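 CYP3A4 transcript measured by TaqMan qRT-PCR and normalized to three housekeeping genes after 48 h chemical exposure of human HepaRG cells. Top concentration 100 uM, half-log steps, 0.5% DMSO vehicle; gain or loss fitted against DMSO baseline.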

Read-out in a further test: CYP4A11 (gene 1579)
The test can be described thus: LTEA_HepaRG_CYP4A11: Life Technologies and Expression Analysis (LTEA) Assay for CYP4A11 using HepaRG (AID 2283486). In short, it runs like this:
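Differentiated HepaRG cells, 48 h after plating, exposed in duplicate for 48 h to 8 half-log concentrations up to 100 uM in 0.5% DMSO in serum-free induction medium. CYP4A11 mRNA measured by TaqMan qRT-PCR, normalized to ACTB, GAPDH and POLR2A.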

By AC50 is commonly meant the concentration at which the activity in the assay is half-maximal.

Sequence of Apoptosis regulator Bcl-2 (Homo sapiens) (P10415 whole entry, looked up): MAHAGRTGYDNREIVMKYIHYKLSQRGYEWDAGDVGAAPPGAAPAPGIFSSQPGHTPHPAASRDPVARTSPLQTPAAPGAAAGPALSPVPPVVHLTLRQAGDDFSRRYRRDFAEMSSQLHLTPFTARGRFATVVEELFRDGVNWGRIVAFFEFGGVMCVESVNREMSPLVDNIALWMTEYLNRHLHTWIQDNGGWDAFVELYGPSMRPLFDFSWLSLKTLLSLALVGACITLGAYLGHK
Sequence of Caspase-3 (Homo sapiens) (P42574 whole entry, looked up): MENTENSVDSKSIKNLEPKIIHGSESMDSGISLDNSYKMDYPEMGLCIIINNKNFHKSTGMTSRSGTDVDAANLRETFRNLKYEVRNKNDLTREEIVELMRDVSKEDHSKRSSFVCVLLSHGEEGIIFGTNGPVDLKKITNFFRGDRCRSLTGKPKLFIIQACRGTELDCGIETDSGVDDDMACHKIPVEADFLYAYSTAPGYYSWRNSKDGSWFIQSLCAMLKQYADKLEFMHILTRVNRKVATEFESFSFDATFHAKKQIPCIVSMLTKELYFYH
Sequence of Cytochrome P450 2C19 (Homo sapiens) (P33261 whole entry, looked up): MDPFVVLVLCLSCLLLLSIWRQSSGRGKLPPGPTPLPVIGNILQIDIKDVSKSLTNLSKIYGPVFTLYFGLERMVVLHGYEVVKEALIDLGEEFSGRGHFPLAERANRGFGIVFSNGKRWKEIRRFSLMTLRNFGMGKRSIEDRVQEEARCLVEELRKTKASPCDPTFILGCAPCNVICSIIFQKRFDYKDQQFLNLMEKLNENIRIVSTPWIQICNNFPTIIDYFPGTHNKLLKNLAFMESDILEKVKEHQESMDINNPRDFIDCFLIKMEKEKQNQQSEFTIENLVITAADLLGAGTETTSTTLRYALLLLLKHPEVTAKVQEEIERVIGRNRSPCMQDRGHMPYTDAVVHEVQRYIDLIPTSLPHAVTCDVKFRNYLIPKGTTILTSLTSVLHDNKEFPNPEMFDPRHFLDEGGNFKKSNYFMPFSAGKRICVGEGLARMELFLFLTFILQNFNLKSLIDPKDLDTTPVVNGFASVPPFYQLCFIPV
Sequence of Cytochrome P450 3A4 (Homo sapiens) (P08684 whole entry, looked up): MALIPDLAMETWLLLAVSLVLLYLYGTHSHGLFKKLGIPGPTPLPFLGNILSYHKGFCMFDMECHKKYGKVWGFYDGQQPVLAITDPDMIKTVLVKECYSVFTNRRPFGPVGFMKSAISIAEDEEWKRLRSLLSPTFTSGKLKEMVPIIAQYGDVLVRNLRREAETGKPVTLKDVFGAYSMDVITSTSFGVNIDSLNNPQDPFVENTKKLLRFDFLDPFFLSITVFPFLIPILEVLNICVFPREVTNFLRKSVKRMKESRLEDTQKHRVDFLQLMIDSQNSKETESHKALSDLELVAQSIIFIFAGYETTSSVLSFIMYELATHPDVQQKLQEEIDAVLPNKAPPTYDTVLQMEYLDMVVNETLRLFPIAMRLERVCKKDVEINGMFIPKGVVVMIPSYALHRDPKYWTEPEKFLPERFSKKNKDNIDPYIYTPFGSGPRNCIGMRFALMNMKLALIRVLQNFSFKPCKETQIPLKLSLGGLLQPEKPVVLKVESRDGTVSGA

On to `CCN(CC)C(=O)c1cccc(C)c1`, for which the compound was classed as inactive (in test [1]; in test [2]; in [3]; in test [4]; in the test with BCL2L11 (gene 10018); in [5]). Besides, the outcome (in test [6]; with Caspase-3 (Homo sapiens); in [7]; in test [8]; in [9]; in test [12]) was inactive. In addition, the AC50 is 3.4 µM (active) in test [10]; 12.9 µM (active) in test [11]; 9.19 µM (active) with CYP2C8 (gene 1558); 3.56 µM (active) in the test with CYP2C9 (gene 1559); 13.4 µM (active) in the test with CYP2E1 (gene 1571).

`CCCCOC(=O)C(C)Oc1ccc(Oc2ccc(C(F)(F)F)cn2)cc1` (stereo unspecified): the result (in test [1]; in test [2]; in [3]; in test [4]; in the test with BCL2L11 (gene 10018); in test [5]) was inactive. Also, the compound was classed as inactive (in test [6]; in test [13]; in the test with Caspase-3 (Homo sapiens); in test [7]; in [8]; in [9]). Further, the compound was classed as inactive (in test [10]; in [11]; in the test with CYP2C8 (gene 1558); with CYP2C9 (gene 1559); in the test with CYP2E1 (gene 1571); in [14]). Besides, the compound was called inactive in [12].

For `CC(C)(c1ccc(O)cc1)c1ccc(O)cc1`, the compound was called inactive (in [1]; in [2]; in test [3]; in test [4]; with BCL2L11 (gene 10018); in [5]). The outcome (in test [6]; in test [13]; with Caspase-3 (Homo sapiens); in test [7]; in [9]; in [11]) was inactive. The compound was called inactive (in the test with CYP2C8 (gene 1558); with CYP2E1 (gene 1571); in the test with CYP4A11 (gene 1579); in test [14]; in [12]). Moreover, the AC50 was 50 µM (active) in [8]; 50 µM (active) and 31.1 µM (active) and 64.4 µM (active) in test [10]; 37.1 µM (active) in [11].
